Consider 3 compounds from PubChem BioAssay AID743182 (Broad Institute, 2013).

The source made the active and inactive calls.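 Rule for the calls: active = cell killing with a fitted half-maximal concentration at most twice the top valid dose tested; inconclusive = flat curve with 30 to 70% signal loss, or poor fit; inactive = the rest.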

A short description of the assay: HEK293 cell cytotoxicity, dose response, cytotoxicity control, luminescence, dry powder, set 8 (AID 743182). The conditions noted are these: HEK293T viability, CellTiter-Glo ATP luminescence, 72 h; series mostly up to 26 µM.
`CSc1ccc(/C=N/NC(=O)c2ccc3nc[nH]c3c2)cc1`: the call was inactive.
Take `O=C(N/N=C/c1c[nH]c2ccccc12)c1cccc(O)c1`: the outcome was inactive.
As for `O=C(N/N=C/c1c[nH]c2ccccc12)c1cccs1`, the compound was called inactive.
